TDP1 cell noCPT – qHTS for Inhibitors of human tyrosyl-DNA phosphodiesterase 1 (TDP1): qHTS in cells in absence of CPT; DT40 Tdp1-/- hTDP1 cells, no CPT, ATP luminescence, 48 h; Potency, µM (titrated, usually from 46.2 µM), actives largely listed as inhibitors; 420,000 compounds, 15% hits; AID 686978, 2013; further: nearly all actives have a fitted effect of over 55% in size
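Chicken DT40 Tdp1-/- cells stably complemented with human TDP1 were seeded at 400 cells/well with DMSO in place of 20 nM camptothecin. After compound pinning, cells grew at least 48 hr at 37 °C; viability read by CellTiter-Glo luminescence.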
IL-1B inflam inh – blocks inflammasome-driven IL-1 beta release; THP-1 LPS/ATP IL-1B secretion, AlphaLISA, 16 h; hits give low values; activity change, % at 57.5 µM; 360,000 compounds, 4.7% hits; in the data active means activity change below about -50%; inconclusive means mostly about -30% to -49%
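THP-1 cells pretreated 1 hr with compounds (up to 57.5 uM final), then stimulated with LPS (250 ng/mL final) plus ATP (1.25 mM final); secreted IL-1B measured by AlphaLISA after 16 hr, decreased signal indicating inhibition.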
HepG2 tox – HepG2 cytotoxicity, counter-screen for TGF-b inhibitors. HepG2 CAGA-GFP viability, ATP luminescence, 18 h. Potency, µM (top dose mostly 46.1 µM), actives largely listed as cytotoxic. 410,000 compounds, 0.76% hits. AID 588856
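HepG2 CAGA-GFP cells (1000/well, DMEM with 1% FBS) received compound, then TGF-beta at 500 pg/mL final, and were incubated 18 hours at 37 degrees C. Viability was read by CellTiter-Glo luminescence. Media-only wells were set as complete cell-killing and DMSO as no toxicity.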
TDP1 cell CPT – growth inhibition of DT40 Tdp1-/-;hTDP1 cells with camptothecin (screen for TDP1 inhibitors). chicken DT40 Tdp1-/-;hTDP1 cells + 20 nM CPT, ATP luminescence, 48 h. 420,000 compounds, 12% hits. Potency, µM (series often up to 46.2 µM), hits mostly inhibitors; further: nearly all actives have a fitted effect of over 55% in size
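Chicken DT40 Tdp1-/- cells stably complemented with human TDP1 were seeded at 400 cells/well in medium containing 20 nM camptothecin, exposed to pin-transferred compounds, and grown at 37 °C for at least 48 hr. Viability was read as ATP luminescence.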
TGFb SMAD3 inh – TGF-b pathway inhibition. HepG2 CAGA-GFP TGF-b/SMAD3 reporter, GFP fluorescence, 18 h; TGF-beta stimulated, 500 pg/mL final. AID 588855. Potency, µM (highest dose often 46.1 µM), usual class: inhibitors. 410,000 compounds, 1.2% hits; further: nearly all actives have a fitted effect of over 65% in size
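Smad-responsive CAGA-GFP expression was quantified in HEPG2 cells exposed to compounds and 500 pg/mL final TGF-beta for 18 h at 37 degrees C; unstimulated wells defined full inhibition.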
ASM inhibitor – inhibitors of human secretory acid sphingomyelinase; 340,000 compounds, 0.006% hits; placental ASM, HMU-PC fluorogenic substrate, 60 min; P17405; Potency, µM (highest dose often 57.5 µM), actives largely listed as inhibitors
Target sequence (P17405 47-631 limits assumed): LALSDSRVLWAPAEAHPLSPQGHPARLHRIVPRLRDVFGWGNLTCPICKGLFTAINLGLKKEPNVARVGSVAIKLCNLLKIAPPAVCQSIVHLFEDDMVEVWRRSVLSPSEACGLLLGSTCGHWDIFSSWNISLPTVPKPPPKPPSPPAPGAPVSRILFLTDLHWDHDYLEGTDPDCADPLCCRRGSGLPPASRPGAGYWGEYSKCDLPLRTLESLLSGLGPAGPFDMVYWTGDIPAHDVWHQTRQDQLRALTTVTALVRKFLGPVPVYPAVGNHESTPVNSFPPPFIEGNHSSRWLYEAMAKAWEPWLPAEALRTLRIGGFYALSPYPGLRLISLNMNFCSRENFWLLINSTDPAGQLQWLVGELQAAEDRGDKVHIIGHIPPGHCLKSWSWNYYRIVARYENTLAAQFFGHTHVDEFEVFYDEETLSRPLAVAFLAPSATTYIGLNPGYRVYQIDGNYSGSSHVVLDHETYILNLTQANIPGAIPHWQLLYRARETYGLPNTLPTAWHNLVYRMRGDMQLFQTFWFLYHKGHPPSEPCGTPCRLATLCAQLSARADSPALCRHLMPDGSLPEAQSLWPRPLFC
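qHTS format. ASM enzyme prepared from human placenta hydrolyses the fluorogenic substrate HMU-PC0 (9 uM final) over 60 min at 37 °C after a 10 min compound preincubation.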
Of the large screens only hits and unclear results are named; the others gave an inactive call. In the library only some 19% were active in any assay of this set; here they are far more common. Unless noted, the call rests on the fitted dose curve; in most records, active means well fitted curve in the direction sought with a large enough effect; inconclusive means small, poorly fitted or top-dose-only effect, or another doubt; inactive means no such curve, though single readings can be large; an effect the other way counts as inactive or inconclusive.

O=C(NCCOc1ccccc1F)c1cc([N+](=O)[O-])ccc1N1CCOCC1	TDP1 cell noCPT 3.66µM, TDP1 cell CPT 5.17µM
COc1ccc(C2C3C=CCC(c4cccc(-c5ccc(C)cc5)c4)C3C(=O)N2Cc2ccccc2)cc1Cl (stereo not drawn)	TDP1 cell noCPT 13µM, TDP1 cell CPT 23.1µM, TGFb SMAD3 inh inconclusive
O=C(c1ccc([N+](=O)[O-])o1)N1CCc2ccccc21	TDP1 cell noCPT 12µM, IL-1B inflam inh inconclusive, TDP1 cell CPT 10µM
O=C(/C=C/c1ccccc1)Nn1cnc2ccccc2c1=O	TDP1 cell CPT 16.4µM
COc1ccc(OC)c(CNc2ncc(-c3cccc([N+](=O)[O-])c3)n2C)c1	TDP1 cell noCPT inconclusive, IL-1B inflam inh inconclusive, TDP1 cell CPT 16µM
Cc1nnc(N/N=C/c2ccccc2F)n1N	none
Cc1ccc(C2CC2c2n[nH]c(=S)n2-c2cccc(C)c2)cc1 (stereo not drawn)	TDP1 cell noCPT 16µM, TDP1 cell CPT inconclusive, TGFb SMAD3 inh inconclusive
O=C(Cc1cn(-c2ccccc2)nc1-c1ccccc1)N1CCCCC1	TDP1 cell noCPT inconclusive, TDP1 cell CPT inconclusive
Cc1ccc(OCCNC(=O)c2cccc(Oc3ccc(C(F)(F)F)cc3[N+](=O)[O-])c2)cc1	TDP1 cell noCPT 16.4µM, TDP1 cell CPT inconclusive
Cc1cc(-c2nn(-c3ccccc3F)cc2CN2CCN(c3ccccn3)CC2)c(C)s1	TDP1 cell noCPT 12µM, IL-1B inflam inh inconclusive, TDP1 cell CPT 13µM
CCOC(=O)C1=CCN(S(=O)(=O)c2ccccc2C(=O)OC)C1c1ccc(Cl)cc1 (stereo not drawn)	TDP1 cell noCPT 18µM, TDP1 cell CPT 21µM (no result: ASM inhibitor)
C=Cc1c(C)c2cc3nc(cc4[nH]c(cc5nc(cc1[nH]2)C(C)=C5CCC(=O)OC)c(CCC(=O)O)c4C)[C@@]1(C)C3=CC=C(C(=O)OC)[C@H]1C(=O)OC	none (no result: IL-1B inflam inh, HepG2 tox, TGFb SMAD3 inh, ASM inhibitor)
O=C(CCN1C(=O)/C(=C\c2cccc(Br)c2)SC1=S)NCCCN1CCOCC1	TDP1 cell noCPT inconclusive, TDP1 cell CPT inconclusive
CC(C)CN1CC(C)C(=O)N(c2ccccc2)C1=O (stereo not drawn)	none
O=C(COc1ccccc1)Nc1nc2c(s1)CCCC2	TDP1 cell noCPT inconclusive, TDP1 cell CPT inconclusive
CC(C)(C)c1ccc(OCC(O)CN(CCO)CC(O)Cn2ccc3ccccc32)cc1 (stereo not drawn)	TDP1 cell noCPT inconclusive, TDP1 cell CPT inconclusive, TGFb SMAD3 inh 11µM
Cn1cccc1/C=C1\SC(=O)N(c2ccccc2)C1=O	TDP1 cell noCPT inconclusive
CN(c1ccccc1)S(=O)(=O)c1cc(C(=O)Nc2ccccc2N2CCOCC2)ccc1Cl	TDP1 cell noCPT 9.2µM, IL-1B inflam inh inconclusive, TDP1 cell CPT 16µM
COc1ccc(NC(=O)c2cccs2)cc1OC	none
C=C1C=C(C)n2ncc(C(=O)Nc3ccc(NC(C)=O)c(Cl)c3)c2N1	TDP1 cell noCPT inconclusive, TDP1 cell CPT inconclusive (no result: IL-1B inflam inh, ASM inhibitor)
O=C(CN1CCN(c2cccc(Cl)c2)CC1)Nc1ccc([N+](=O)[O-])cc1C(=O)Nc1ccccc1F	TDP1 cell noCPT 23µM, TDP1 cell CPT inconclusive
Cc1ccc2nc(SCC(=O)O)nc(C)c2c1	none
Cc1ccc(Cl)cc1NC(=O)Nc1nnc(N2CCCC(C)C2)s1 (stereo not drawn)	none (no result: IL-1B inflam inh, ASM inhibitor)
COc1ccc(C(=O)NNC(=S)NC(=O)c2ccco2)cc1	TDP1 cell noCPT 8.2µM, TDP1 cell CPT 5.17µM
Cc1cc(Cl)cc(Cl)c1OCCCCN(C)C	TDP1 cell noCPT 18µM, TDP1 cell CPT inconclusive
COc1cccc(NC(=O)Cn2c(=O)n(-c3ccccc3)c(=O)c3c2c2cc(OC)ccc2n3C)c1	none (no result: IL-1B inflam inh, ASM inhibitor)
Cn1ccnc1C(OC(=O)c1ccc(Cl)cc1)C(F)(F)F (stereo not drawn)	TDP1 cell noCPT inconclusive
CCCn1ncc(CN2CCC(C(=O)Nc3cccc(-c4cccc(F)c4)c3)CC2)c1C	TDP1 cell noCPT inconclusive, IL-1B inflam inh -76, HepG2 tox 18µM, TDP1 cell CPT 15µM, TGFb SMAD3 inh inconclusive
COc1ccc(OC(F)(F)F)cc1CC1(C)C(=O)Nc2ccc(-c3ccsc3)cc21 (stereo not drawn)	TDP1 cell noCPT inconclusive, TDP1 cell CPT inconclusive, TGFb SMAD3 inh 12.6µM (no result: ASM inhibitor)
Cc1c(Cl)cccc1S(=O)(=O)N1CCC(C(=O)NNC(=O)C2CC2)CC1	TGFb SMAD3 inh inconclusive
O=C(/C=C/c1ccccc1Cl)Nn1cnc2ccccc2c1=O	TDP1 cell CPT inconclusive
Cc1cc(N)n2ncc(-c3ccc(F)cc3)c2n1	none
COc1ccc(-c2c(-c3ccccc3OC)sc3ccccc23)cc1C=O	TDP1 cell noCPT 18µM, TDP1 cell CPT inconclusive, TGFb SMAD3 inh inconclusive
CCN(Cc1ccccc1)C(=O)Cn1c(=O)n(-c2ccccc2)c(=O)c2c1c1cc(C)ccc1n2C	TDP1 cell noCPT 3.66µM, TDP1 cell CPT 9.2µM (no result: IL-1B inflam inh, ASM inhibitor)
COC(=O)/C=C1\SC(=Nc2ccccc2)NC1=O	IL-1B inflam inh -65
CSc1ccc(-c2sc(Nc3ccccc3)n[n+]2-c2ccccc2)cc1	TDP1 cell noCPT inconclusive, TDP1 cell CPT 16µM
COc1ccc(C2C3C=CCC(c4cccc(-c5ccc(N(C)C)cc5)c4)C3C(=O)N2Cc2ccccc2)cc1Cl (stereo not drawn)	none (no result: TDP1 cell noCPT, IL-1B inflam inh, TDP1 cell CPT, ASM inhibitor)
c1ccc(CCNc2nc(-c3ccncc3)nc3ccccc23)cc1	TDP1 cell noCPT 18µM, TDP1 cell CPT 21µM
CN(CC(=O)Nc1ccc(Cl)c(C(F)(F)F)c1)C(=O)C1CSC2(C)CCC(=O)N12 (stereo not drawn)	TDP1 cell noCPT 18µM, TDP1 cell CPT inconclusive
